p53ts 39C kill: qHTS Screen for Compounds that Selectively Target Cancer Cells with p53 Mutations: Cytotoxicity of p53ts Cells at the Nonpermissive Temperature. AID 902, 2007. H1299-p53A138V viability at 39C, ATP luminescence, 24 h. Potency, µM (highest dose often 46.1 µM), for the others: top-dose activity change, negative = cell killing, hits mostly cytotoxic. 1.5% of 130,000 active; note: % is set by controls: 0 for no effect and ±100 for the full control effect; nearly all actives have a fitted effect of over 55% in size
Peg3 imprint: qHTS Assay for Compounds that Induce Erasure of Genomic Imprints. mouse ES Peg3-LacZ reporter, beta-gal luminescence, 40 h. Potency, µM (highest dose often 60.7 µM), without a hit: top-dose activity change, positive = activation, usual class: activators. 0.02% of 110,000 active. AID 1948, 2009
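Imprint erasure is scored as LacZ activity from the silenced maternal Peg3 allele in feeder-free female ES cells cultured 40 h with LIF. Luminescence is normalized to in-plate negative controls and fitted to the Hill equation.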
p53ts 32C kill: qHTS Screen for Compounds that Selectively Target Cancer Cells with p53 Mutations: Cytotoxicity of p53ts Cells at the Permissive Temperature; 0.93% of 130,000 active; H1299-p53A138V at 32C, ATP luminescence viability, 24 h; Potency, µM (titrated, usually from 46.1 µM), inactives show at the top dose activity change, negative = cytotoxicity, most hits filed as cytotoxic;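 note: 0% = DMSO and -100% = full killing by reference compound; nearly all actives have a fitted effect of over 55% in size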
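H1299-p53 A138V cells (temperature-sensitive p53) exposed 24 h to up to 46 uM compound at 32C, where p53 is wild-type in conformation. Viability read as ATP luminescence and normalised to DMSO and 100 uM tamoxifen. AC50 fitted with the Hill equation.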
* = called active by the depositor; ? = inconclusive; / = no result given; [ ] = another dose, or the depositor's remark. A selection: hits, their analogues and other compounds. The true share with any hit is near 1.8%. Calls come from the whole dose curve; as a rule, active = well fitted curve in the direction sought with a large enough effect; inconclusive = small, poorly fitted or top-dose-only effect, or another doubt; inactive = no such curve, though single readings can be large; an effect the other way counts as inactive or inconclusive. Potency is the fitted concentration of half-maximal effect.

SMILES	p53ts 39C kill	Peg3 imprint	p53ts 32C kill
COc1ccccc1Cc1nc2ccccc2nc1SCC(=O)Nc1ccc2c(c1)OCO2	6%	-1%[10.9 µM]	8%
Cn1nnnc1SCCCNCc1ccc(-c2ccc(Br)cc2)o1	?	-20%[10.9 µM]	-20%
Cc1ccc(C)c(NC(=O)Cn2nnc(C(=O)NCc3ccccc3Cl)c2N)c1	12%	12%[10.9 µM]	4%
COc1ccc(Cl)cc1NC(=O)CN(c1cccc(C)c1C)S(=O)(=O)c1ccccc1	4%	-20%[10.9 µM]	0%
COc1ccc(Cn2c(SCC(N)=O)nc3c(sc4ccccc43)c2=O)cc1	13µM*	11%[10.9 µM]	-9%
O=C(NCCN1CCOCC1)c1cc2ccccc2o1	-2%	/	-2%
Cc1ccc(Cn2ccn(CC(=O)Nc3c(C)cc(C)cc3C)c(=O)c2=O)cc1	-2%	16%[10.9 µM]	2%
Cc1ccc(NC(=O)Cn2cnc3sc(C)c(S(=O)(=O)N4CCN(c5ncccn5)CC4)c3c2=O)cc1F	-1%	-17%[10.9 µM]	3%
Cc1cc(C)c2c(NC(=O)c3ccccc3Cl)c(C(=O)NCc3ccc(Cl)cc3)sc2n1	2.5µM*	-10%[10.9 µM]	?
CCCN1CCN(CCCNC(=O)c2cc3c(s2)-c2c(C)cccc2OC3)CC1	10µM*	-18%[10.9 µM]	?
CCCN1CC(CSC)C[C@H]2c3cccc4[nH]cc(c34)C[C@H]21 (stereo partly drawn)	-17%	-12%	-3%
CCOc1ccc(C(=O)NCC2CCCO2)cc1 (stereo not drawn)	3%	-25%	-9%
CN1CCN(CCCNC(=O)Cn2c(-c3cccs3)cc3cc(Cl)ccc32)CC1	/	/	-6%
CC[C@@H](C)[C@H]1O[C@]2(CC[C@@H]1C)C[C@@H]1C[C@H](C/C=C(/C)[C@H](O[C@@H]3C[C@H](OC)[C@H](O[C@@H]4C[C@H](OC)[C@@H](O)[C@H](C)O4)[C@H](C)O3)[C@@H](C)/C=C\C=C3CO[C@@H]4[C@H](O)C(C)=C[C@@H](C(=O)O1)[C@]34O)O2 (tested in a mixture with another compound)	13µM*	-5%	13µM*
Cc1ccc(CCNC(=O)c2cn(C)c3ccc(S(=O)(=O)N4CCCCC4)cc3c2=O)cc1	-1%	-8%[10.9 µM]	5%
CC1=C(C(=O)Nc2ccccc2C)C(c2sccc2C)n2ncnc2N1 (stereo not drawn)	-22%	-6%[10.9 µM]	-2%
CCSc1nc2c([nH]c3ccccc32)c(=O)n1CC	-21%	-9%[10.9 µM]	13%
Cc1cc(C)cc(NS(=O)(=O)c2ccc3[nH]cc(C(=O)NCc4ccccc4Cl)c(=O)c3c2)c1	-8%	-16%[10.9 µM]	19%
Clc1cccc(-n2ncc3c(N4CCCCC4)ncnc32)c1	6.3µM*	-41%[10.9 µM]	3.2µM*
COc1ccc2nc(NC(=O)c3nc(SCc4ccccc4F)ncc3Cl)sc2c1	-20%	14%[10.9 µM]	5%
Cc1ccc2nc(NC(=O)c3cc(=O)c4cc(C)c(C)cc4o3)sc2c1	8%	-11%[10.9 µM]	8%
Oc1ccccc1-c1nc(/C=C/c2ccccc2Cl)no1	7.9µM*	-55%[10.9 µM]	7.9µM*
S=c1nc[nH]c2nc[nH]c12	7.9µM*	4%	?
COc1ccc(Cc2n[nH]c(=O)c3ccccc23)cc1OC	-8%	-14%	-3%
Cc1ccc(C(=O)Nc2ccc3c(c2)OCO3)o1	?	-85%	10µM*
SMILES	p53ts 39C kill	Peg3 imprint	p53ts 32C kill
O=C(Nc1nc2ccc(F)cc2s1)c1nc(S(=O)(=O)Cc2ccccc2)ncc1Cl	?	-50%[10.9 µM]	?
O=C(CC1(O)C(=O)N(Cc2ccccc2)c2ccc(Br)cc21)c1ccccc1 (stereo not drawn)	16µM*	-4%[10.9 µM]	?
COc1ccc(Cn2ccn(Cc3cccc(Cl)c3)c(=O)c2=O)cc1	?	-5%[10.9 µM]	-13%
CCOc1cccc(NC(=O)C2CC(=O)N(C)C(=Nc3ccc(OC)cc3)S2)c1 (stereo not drawn)	-23%	-16%[10.9 µM]	0%
N#Cc1cccc(-c2nc(NCc3cccs3)c3ccccc3n2)c1	-24%	6.3µM*	-17%
CC(CO)(CO)N=Cc1cc(I)cc(I)c1O	-25%[9.22 µM]	-8%[10.9 µM]	13%[9.22 µM]
O=C(Nc1noc2ccccc12)c1cccc(F)c1	?	-25%[10.9 µM]	?
COc1ccccc1/C=N/Nc1nncc2ccccc12	-8%	/	?
COc1ccc(C(=O)Nc2nnc(S(=O)(=O)N3CCCc4ccccc43)s2)cc1	-17%	-9%[10.9 µM]	-6%
Cc1cc(C(=O)OCC(=O)N2CCOCC2)c2ccccc2n1	9%	-4%	6%
Cc1ccc(NC(=O)C2CCN(c3nnc(C)c4c(C)n(-c5ccccc5)nc34)CC2)cc1Cl	31%	2%[10.9 µM]	10%
CC1CCCN(S(=O)(=O)c2ccc(C(=O)Nc3nnc(-c4ccccc4Cl)o3)cc2)C1 (stereo not drawn)	-23%	-16%	-19%
Cc1nn(-c2ccccc2)c2c1cc1c(=O)n(C)c(=O)nc-1n2-c1cccc(Cl)c1	8%	-7%[10.9 µM]	12%
Cc1nc2c(-c3ccccc3)c(C)nn2c(N)c1-c1ccccc1	?	/	11µM*
Nc1cccc(-c2nc3ccc(N)cc3s2)c1	3.2µM*	-90%	3.2µM*
Cc1c(C(=O)O)nnn1-c1ccccc1	11%	2%	-1%
Clc1ccccc1OCc1nc(-c2ccccn2)no1	?	-77%	?
CC(C)Oc1ccc(CNC(=O)c2cccc(NC(=O)c3nsc4ccccc34)c2)cc1	-30%	-3%[10.9 µM]	-25%
COc1ccc2c(c1)OC1(O)COc3cc(OC)c(OC)cc3C1=C2 (stereo not drawn)	-6%	-10%	-2%
Cc1ccc(OC(=O)c2cc(-c3ccc4c(c3)OCCO4)on2)c(C)c1	13µM*	-16%[10.9 µM]	20µM*
O=C(Nc1ccc2c(c1)OCO2)c1cccc(F)c1	-27%	-87%	?
CCOc1ccc(C(=O)Nc2onc3c2CCCC3)cc1	16µM*	-40%[10.9 µM]	6.3µM*
CN(C)CCN(Cc1ccco1)C(=O)c1cc2c(s1)-c1ccccc1OC2	13µM*	-21%[10.9 µM]	-9%
O=c1c2cc3c(cc2nc2sc(Nc4ccccc4)nn12)OCO3	16µM*	-4%[10.9 µM]	13µM*
Cc1ccccc1Cn1cc(S(=O)(=O)c2ccc(Cl)cc2)c(=O)c2cc3c(cc21)OCO3	3%	-4%[10.9 µM]	0%
COc1ccc(OC)c2sc(N3CCN(C(=O)C(C)(C)C)CC3)nc12	7.9µM*	-8%[10.9 µM]	16µM*
CC(C)CCNC(=O)c1cccc(Nc2nc3ccccc3n3nnnc23)c1	10µM*	-19%[10.9 µM]	?

Bioassay records from PubChem.
